This passage reports outcome and AC50 results from PubChem BioAssay (EPA / NIEHS).

Inconclusive results are not listed. Active and inactive are the calls of the source. The calls were made as follows: active = hit-call score of the fitted dose curve at least 0.9, where 1 is the maximum; inconclusive = response in the unintended direction; inactive = score below 0.9.

Assay [1] can be described thus: LTEA_HepaRG_LDH_cytotoxicity: Cytotoxicity Assessment in the Life Technologies and Expression Analysis (LTEA) Assay (AID 2283563). A digest of the protocol:
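Human HepaRG hepatic cells are treated with test chemicals for 48 h at up to 100 uM in 0.5% DMSO. Cytotoxicity is scored from medium LDH against the vehicle control.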

In assay [2] the target is Cellular tumor antigen p53 (Homo sapiens) (UniProt P04637). The assay can be described thus: TOX21_p53_BLA_p2_ratio: Tox21 HCT-116 p53 Agonism Beta-lactamase Assay, Ratio, Phase 2 (AID 2283592). A digest of the protocol: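 Cleaved-to-uncleaved substrate ratio (460 vs 530 nm) measured in HCT116 cells with an inducible beta-lactamase reporter linked to p53 activity. Compounds incubated 16 h at 37C before 2 h room-temperature CCF4-AM loading.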
Sequence of Cellular tumor antigen p53 (Homo sapiens) (P04637 whole entry, looked up): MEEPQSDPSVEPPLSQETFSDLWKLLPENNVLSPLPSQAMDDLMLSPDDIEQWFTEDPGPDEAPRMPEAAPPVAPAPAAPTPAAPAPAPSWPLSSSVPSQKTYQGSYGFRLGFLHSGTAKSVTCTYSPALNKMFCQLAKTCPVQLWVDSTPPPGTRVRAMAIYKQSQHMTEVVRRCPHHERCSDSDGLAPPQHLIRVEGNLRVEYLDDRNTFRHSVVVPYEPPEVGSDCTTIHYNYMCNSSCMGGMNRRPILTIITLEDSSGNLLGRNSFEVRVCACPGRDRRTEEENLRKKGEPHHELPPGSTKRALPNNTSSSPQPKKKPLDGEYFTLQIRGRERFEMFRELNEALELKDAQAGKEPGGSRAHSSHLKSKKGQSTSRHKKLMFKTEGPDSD

A short description of assay [3]: TOX21_p53_BLA_p3_viability: Viability Assessment in the Tox21 HCT-116 p53 Agonism Beta-lactamase Assay, Phase 3 (AID 2283593).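 Also: cells exposed to compound for 16 h before reading.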 The method in brief:
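Cellular ATP was quantified by CellTiter-Glo luminescence, read after 30 min at room temperature. Beforehand, HCT116 cells (4000/well) received compound 5 h post-seeding, 217-fold diluted from DMSO, then incubated 16 h at 37C.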

For assay [4], the target named is Cellular tumor antigen p53 (Homo sapiens) (UniProt P04637). The assay can be described thus: TOX21_p53_BLA_p3_ratio: Tox21 HCT-116 p53 Agonism Beta-lactamase Assay, Ratio, Phase 3 (AID 2283596). A digest of the protocol: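 Cells were seeded at 4000/well, rested 5 h at 37C, then dosed with DMSO compound solutions (217-fold dilution) for 16 h. CCF4-AM substrate was loaded for 2 h at room temperature, and the 460/530 nm emission ratio was fitted for gain of signal versus DMSO.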

The nature of assay [5]: TOX21_p53_BLA_p4_viability: Viability Assessment in the Tox21 HCT-116 p53 Agonism Beta-lactamase Assay, Phase 4 (AID 2283597).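 Also: hits lower the luminescence signal meaning cytotoxicity.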 The method in brief: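 Viability is taken as cellular ATP: after 16 h compound exposure of HCT116 cells and a 2 h room-temperature CCF4-AM substrate step, CellTiter-Glo reagent is added and luminescence is measured 30 min later.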
In assay [6] the target is Cellular tumor antigen p53 (Homo sapiens) (UniProt P04637). Description: TOX21_p53_BLA_p5_ratio: Tox21 HCT-116 p53 Agonism Beta-lactamase Assay, Ratio, Phase 5 (AID 2283599). The method in brief: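 Beta-lactamase reporter ratio (blue 460 nm over green 530 nm, 405 nm excitation) after 2 h CCF4-AM loading, in HCT-116 cells exposed 16 h at 37 C to compounds pinned at 217-fold dilution. Increases relative to DMSO baseline scored.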

The nature of assay [7]: TOX21_p53_BLA_p5_viability: Viability Assessment in the Tox21 HCT-116 p53 Agonism Beta-lactamase Assay, Phase 5 (AID 2283600). The method in brief: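 Viability is taken from cellular ATP content, measured by luciferase luminescence in the same wells after the beta-lactamase ratio read. Cells are seeded at 4000 per well and exposed to DMSO-dissolved compounds, diluted 217-fold, for 16 h.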

The target in assay [8] is Cellular tumor antigen p53 (Homo sapiens) (UniProt P04637). The assay can be described thus: TOX21_p53_BLA_p4_ratio: Tox21 HCT-116 p53 Agonism Beta-lactamase Assay, Ratio, Phase 4 (AID 2283601). The method in brief:
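Signal is the blue/green (460nm/530nm) ratio of cleaved versus uncleaved CCF4-AM substrate, read after 2 h substrate loading. Cells were HCT116 carrying the p53-responsive beta-lactamase reporter, dosed 16 h at 37C, 5% CO2; CellTiter-Glo measured in parallel.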

Assay [9] in a line: Tanguay_ZF_120hpf_MORT_legacy: (Legacy) Oregon State University Tanguay Lab 120 Hour Post-fertilization zebrafish Assay for Mortality (AID 2283633). The method in brief:
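Mortality endpoint from a multiplexed whole-embryo zebrafish screen. Dechorionated wild-type embryos received compound at 6 hpf and remained under static exposure at 28C until 120 hpf, with death noted as a present/absent call.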

A short description of assay [10]: Tanguay_ZF_120hpf_AXIS_legacy: (Legacy) Oregon State University Tanguay Lab 120 Hour Post-fertilization zebrafish Assay for Body Axis Malformation (AID 2283635). The method in brief: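 Static 6–120 hpf chemical exposure of dechorionated wild-type 5D zebrafish, one per well at 28C; morphology endpoint scored binary at 120 hpf relative to DMSO control.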
Assay [11] in a line: Tanguay_ZF_120hpf_SNOU_legacy: (Legacy) Oregon State University Tanguay Lab 120 Hour Post-fertilization zebrafish Assay for Snout Malformation (AID 2283637). A digest of the protocol: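 Binary snout-malformation call at 120 hpf in wild-type 5D embryos, chorion removed by pronase, under static exposure from 6 hpf at 28C (0.64% DMSO). Embryos dying by 24 or 120 hpf excluded.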

Assay [12] is described as follows: Tanguay_ZF_120hpf_JAW_legacy: (Legacy) Oregon State University Tanguay Lab 120 Hour Post-fertilization zebrafish Assay for Jaw Malformation (AID 2283638). A digest of the protocol: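 Static waterborne exposure of dechorionated wild-type (Tropical 5D) zebrafish from 6 to 120 hpf at 28C, 0.64% DMSO vehicle; 5uM trimethyltin chloride served as positive control. Jaw morphology recorded as binary at 120 hpf.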

Assay [13] in a line: Tanguay_ZF_120hpf_OTIC_legacy: (Legacy) Oregon State University Tanguay Lab 120 Hour Post-fertilization zebrafish Assay for Otic Vesicle Malformation (AID 2283639). A digest of the protocol: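 Statically exposed wild-type 5D zebrafish embryos, kept sealed and dark at 28C through 120 hours post fertilization, were examined by brightfield microscopy for otic vesicle defects. Responses were recorded as present or absent and analysed relative to DMSO.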

The nature of assay [14]: Tanguay_ZF_120hpf_PE_legacy: (Legacy) Oregon State University Tanguay Lab 120 Hour Post-fertilization zebrafish Assay for Pericardial Edema (AID 2283640). The method in brief:
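Read-out is the presence or absence of pericardial edema at 120 hpf under brightfield, with gain of signal fitted against DMSO controls. Larvae (5D wild-type) were statically exposed at 28C with 0.64% final DMSO.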

A short description of assay [15]: Tanguay_ZF_120hpf_SOMI_legacy: (Legacy) Oregon State University Tanguay Lab 120 Hour Post-fertilization zebrafish Assay for Somite Malformation (AID 2283647). The method in brief:
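5D WT zebrafish; chorion removed 4 hpf; 1 embryo/well from 6 hpf; static exposure to 120 hpf, 28C, 0.64% DMSO final. Endpoint: somite malformation, binary, brightfield. Mortality excluded.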

Assay [16] can be described thus: TOX21_p53_BLA_p2_viability: Viability Assessment in the Tox21 HCT-116 p53 Agonism Beta-lactamase Assay, Phase 2 (AID 2283591).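 Also: compound exposure lasted 16 h at 37 °C; actives lower the ATP signal meaning cytotoxicity.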 The method in brief:
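Cytotoxicity readout: CellTiter-Glo ATP luminescence, 30 min at room temperature, after the beta-lactamase read. Cells were HCT116 exposed 16 h at 37C to compounds pin-transferred at 217-fold dilution from DMSO stocks.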

Assay [17] can be described thus: Tanguay_ZF_120hpf_YSE_legacy: (Legacy) Oregon State University Tanguay Lab 120 Hour Post-fertilization zebrafish Assay for Yolk Sac Edema (AID 2283634). A digest of the protocol:
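Readout: presence or absence of yolk sac edema at 120 hpf, fitted upward against DMSO controls. Exposure ran statically from 6 hpf in dechorionated embryos kept at 28C.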

Assay [18] is described as follows: Tanguay_ZF_120hpf_EYE_legacy: (Legacy) Oregon State University Tanguay Lab 120 Hour Post-fertilization zebrafish Assay for Eye Malformation (AID 2283636).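 Also: binary presence or absence of eye malformation scored by brightfield in 120 hpf larvae.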 The method in brief:
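Binary brightfield scoring of eye defects at 120 hpf after static exposure from 6 hpf of single pronase-dechorionated wild-type embryos (28C, 0.64% DMSO). Non-mortality endpoints omitted where embryos died; fit vs DMSO.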

Assay [19] is described as follows: Tanguay_ZF_120hpf_BRAI_legacy: (Legacy) Oregon State University Tanguay Lab 120 Hour Post-fertilization zebrafish Assay for Brain Malformation (AID 2283641). The method in brief: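 Brain malformation in Tropical 5D zebrafish was recorded as a binary endpoint after static compound exposure from early development to 120 hpf at 28C. Activity was analysed against DMSO as negative control.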

Assay [20] can be described thus: ATG_XTT_Cytotoxicity: Cytotoxicity Assessment in the Attagene TRANS-FACTORIAL HepG2 Assay (AID 2283584). A digest of the protocol: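 Transfect HepG2 with GAL4-UAS reporter units, dose compound, incubate 24 h, then measure viable cell number by XTT. Fit concentration response against DMSO baseline.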

Usually AC50 stands for the concentration giving half of the maximal activity seen.

With `Cc1cc(C)c(O)c(C)c1`, the outcome in [1], in [2], in assay [3], in assay [4], in [5] and in [6] was inactive. Moreover, the compound was called inactive in assay [7], in assay [8], in assay [9], in assay [10], in [11] and in [12]. In addition, the call in assay [13], in assay [14] and in assay [15] was inactive.

As to `N#C[C@@H]1CC(F)(F)CN1C(=O)CNC1CC2CCC(C1)N2c1ncccn1` (stereo partly specified), the call in [1], in assay [16], in assay [3], in assay [5], in assay [7] and in assay [8] was inactive. The compound was called inactive in assay [9], in assay [17], in assay [10], in [18], in [11] and in [12]. The result in [13], in assay [19] and in [15] was inactive.

Take `COCC(C)OCC(C)O` (stereo unspecified): the compound was called inactive in assay [1], in assay [20], in assay [9], in assay [18], in assay [11] and in [12]. The outcome in [13], in [14], in assay [19] and in assay [15] was inactive.

In the case of `CCCCCCCCOC(=O)CCCCCCCCC(=O)OCCCCCCCC`, the compound was called inactive in assay [1], in assay [20], in assay [2], in [4], in [5] and in assay [6]. Besides, the call in [9], in [17], in assay [10], in assay [18], in assay [11] and in assay [12] was inactive. Further, the compound was classed as inactive in [13], in assay [14], in [19] and in assay [15].

Turning to `O=C(OCCOCCOC(=O)c1ccccc1)c1ccccc1`, the compound was classed as inactive in assay [1], in [20], in assay [2], in [4], in assay [5] and in assay [6]. Moreover, the outcome in [7], in [8], in assay [9], in assay [17], in assay [10] and in [18] was inactive. The outcome in assay [11], in [12], in assay [13], in assay [14] and in assay [19] was inactive.

Take `CCC(C)(C)C1CCC(O)CC1` (stereo unspecified): the compound was classed as inactive in assay [1], in assay [20], in assay [2], in assay [3], in assay [4] and in assay [6]. In addition, the call in assay [7], in [8], in assay [9], in assay [17], in [10] and in assay [18] was inactive. Also, the outcome in [11], in assay [12], in assay [13], in assay [14], in assay [19] and in [15] was inactive.

On to `CC(=O)NC1(c2cccc(F)c2)CCN(CC[C@@]2(c3ccc(Cl)c(Cl)c3)CN(c3ccccc3)C(=O)CO2)CC1`, for which the AC50 in [16] was 57.1 µM (active); in assay [2] it was 71.4 µM (active); in assay [3], 66.9 µM (active); in [4] it was 71.6 µM (active); in assay [5] it was 46.2 µM (active); in [6], 70.3 µM (active). Moreover, the half-maximal activity concentration (AC50) is 60.3 µM (active) in assay [7] and 65 µM (active) in assay [8]. Also, the compound was called inactive in [9], in assay [17], in assay [18], in [11], in [13] and in assay [14]. The compound was called inactive in assay [19] and in assay [15].

In the case of `CCCCOCCO`, the outcome in assay [1], in [20], in assay [2], in [4], in assay [6] and in assay [7] was inactive. The result in assay [9], in assay [10], in assay [18], in assay [11], in assay [12] and in assay [14] was inactive. The compound was classed as inactive in [19] and in [15].
